# Bioassay records deposited in PubChem by Milwaukee Institute for Drug Discovery.
# HCV NS3h FP: blocks HCV NS3 helicase binding to DNA. NS3h Cy5-dT15 DNA binding, fluorescence polarization. inhibition, % at 100 µM. hit rate 1.6% among 16,000;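 active = inhibition above the average over every tested compound plus 3 SD, cut at about 40% in these data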
# Cy5 interf NS3h: counter-screen for HCV NS3 helicase inhibitors: fluorescence interference. Cy5-dT15 DNA with NS3h; actives lie on both sides; signal over control mean, under 1 quenches. fluorescence interference ratio at 100 µM. hit rate 6% among 16,000;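 active = compound fluorescence over control fluorescence at most 0.8, a quencher, or at least a set upper limit, an enhancer; inactive = ratio between 0.8 and the set upper limit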
# Hits are given with their value; 0 = inactive. Only some compounds are listed: those with a hit (about 7.6% of all), similar ones and a draw of the others.
SMILES,HCV NS3h FP,Cy5 interf NS3h
CCc1ccccc1NC(=O)[C@H]1CC=CC[C@H]1C(=O)O,0,0.74
CCc1ccccc1N1C(=O)/C(=C/c2cc(C)n(-c3cccnc3)c2C)C(=O)NC1=S,0,1.2
COC(=O)COc1cc(Br)c(/C=C2\C(=O)NC(=O)N(c3cc(C)cc(C)c3)C2=O)cc1OC,0,0
O=C(OCCc1ccc(SC(=O)c2ccccc2)s1)c1ccccc1,0,0
Cc1cc(/C=N\N2C(=O)c3ccccc3C2=O)c(C)n1-c1ccccc1,0,0
Cn1c(NC(=O)c2ccc([N+](=O)[O-])cc2Cl)cc(=O)n(C)c1=O,0,0
COc1ccc(/C=C2\C=C(c3ccc(Br)cc3)OC2=O)c(C)c1,0,0
COCCOC(=O)C1=C(C)NC(=S)NC1c1ccc(F)cc1 (stereo not drawn),0,0
O=C(CSC1CC(=O)N(c2cccc(Br)c2)C1=O)Nc1ccc(Cl)cc1 (stereo not drawn),43.2,0.791
CCn1c2ccccc2c2cc(/C=N\n3c(C)nnc3C)ccc21,0,0
CCOc1cccc(C(=O)Nc2nnc(-c3cccc(OCC)c3)s2)c1,0,0
CS(=O)(=O)N1CCN(Cc2cccc3ccccc23)CC1,0,0.695
COc1cc(/C=C2\SC(=S)N(C)C2=O)ccc1OC(=O)c1cccc(C)c1,0,0
COc1ccc(C=Nc2ccc3nn(-c4ccccc4)nc3c2)cc1,0,0
CCCCn1c(CN2C(=O)c3ccccc3C2=O)nc2ccccc2c1=O,0,0
COC(=O)c1cc(NC(=O)COc2cc(C)c(Cl)c(C)c2)cc(C(=O)OC)c1,0,0
O=C1/C(=C/c2ccccc2OCc2ccc([N+](=O)[O-])cc2)SC(=S)N1c1ccccc1,0,0.75
O=C(c1ccc([N+](=O)[O-])cc1)c1coc2ccc(O)cc12,0,0
O=C1c2cccnc2C(=O)N1c1ccc(Oc2ccc(N3C(=O)c4cccnc4C3=O)cc2)cc1,0,0.68
CCc1ccc(NC(=S)NC(=O)/C=C/c2ccccc2)cc1,49,0
O=C1NN(c2ccc(F)cc2)C(=O)/C1=C\c1ccc(-c2cccc(C(=O)O)c2)o1,0,0
Cc1c(Cl)c([N+](=O)[O-])nn1CC(=O)N1CCCC1,0,0
O=C1C2C3CCC(O3)C2C(=O)N1c1cccc([N+](=O)[O-])c1 (stereo not drawn),0,0
CN(C)C(=O)c1ccccc1NC(=O)c1ccccc1Cl,0,0
O=C(CN(c1cccc([N+](=O)[O-])c1)S(=O)(=O)c1ccccc1)NCCSc1ccc(Cl)cc1,0,0.72
SMILES,HCV NS3h FP,Cy5 interf NS3h
CN(C)CCNC(=O)C12CC3CC(c4ccccc4)(C1)CC(c1ccccc1)(C3)C2,0,0
COCC(O)CN1CCN(c2ccc([N+](=O)[O-])cc2Cl)CC1 (stereo not drawn),0,0
COc1ccc2oc(C(Cl)(Cl)Cl)cc(=O)c2c1,0,0
COc1cccc(NC(=O)c2cc(-c3ccccc3)nc3ccccc23)c1,0,0
Cc1cc(Nc2cccc(O)c2)n2ncnc2n1,0,0.69
Cc1cccc(N(CC(O)CN(Cc2ccccc2)Cc2ccccc2)S(=O)(=O)c2ccccc2)c1 (stereo not drawn),0,0.7
COc1cc([N+](=O)[O-])ccc1N1C(=O)C2C3C=CC(C4CC34)C2C1=O (stereo not drawn),0,0.749
COc1cc(NC(=O)C(F)(F)F)c(Cl)cc1NC(=O)c1ccccc1,43,0
Cc1cccc(NC(=O)C(=O)NCc2ccccc2Cl)c1C,0,0.78
C=C(C)COc1ccc2ccc(=O)oc2c1,0,0
CCN(CC)CCNC(=O)Cn1nc(C)c2ccccc2c1=O,0,0
Cc1ccc(N2NC(=O)/C(=C\c3ccc(Br)cc3)C2=O)cc1,0,0
CC(=O)Nc1ccc(N2C(=O)c3cccc4c(C(=O)c5ccccc5)ccc(c34)C2=O)cc1,0,0
COC(=O)C1=C(C(=O)OC)SC(=C2C(=S)C(C)(C)N(C(=O)c3cccc(F)c3)c3c(OC)cccc32)S1,0,0
CCCC(=O)NS(=O)(=O)c1ccc(NS(=O)(=O)c2ccc(C)cc2)cc1,0,0
C=CCNC(=O)C(=O)Nc1cc(C)cc(C)c1,0,0
COc1ccc(-c2cn3cccc(C)c3n2)cc1Br,0,0
CN1C(=O)/C(=C2/C(=O)N(CC(N)=O)c3ccccc32)SC1=S,0,0
Oc1ccc(Br)cc1CN1CCN(Cc2cccc3ccccc23)CC1,0,0
O=[N+]([O-])c1ccc(-c2noc(-c3ccccc3Br)n2)cc1,0,0.76
O=C1NC(=Nc2ccccc2)S/C1=C/c1ccc(O)cc1,0,1.28
CC(=O)c1c(C)oc2c1cc(OC(=O)c1ccco1)c1ccccc12,0,0
COc1cc(OC)c(OC)cc1CN1CCN(S(C)(=O)=O)CC1,0,0
O=C(Nc1ccc(Oc2ccccc2)cc1)C(F)(F)F,0,0.783
Cc1ccccc1NC(=O)C(=O)NCC(C)C,0,0
SMILES,HCV NS3h FP,Cy5 interf NS3h
O=C(COc1ccc(/C=N\NS(=O)(=O)c2ccccc2)cc1)Nc1cccc(Cl)c1,0,0
COc1ccc(C)cc1NC(=O)Cc1ccccc1[N+](=O)[O-],0,0
C=CCOc1ccc(/C=c2/sc3n(c2=O)C(c2ccc(OC)c(OC)c2)C(C(=O)OC)=C(C)N=3)cc1 (stereo not drawn),0,0
Cc1ccccc1C(=O)Nc1cccc(NC(=O)c2ccc(Cl)c([N+](=O)[O-])c2)c1,0,0.71
Cc1ccc(C(=O)O/N=C(/N)Cc2cccc3ccccc23)cc1[N+](=O)[O-],0,0
O=C(/C=C/c1ccccc1[N+](=O)[O-])c1ccccc1,0,0
CCCCCC12CCC(O)(CC1)C/C2=N\NS(=O)(=O)c1ccc(C)cc1,0,0.73
CSc1ccccc1NC(=O)/C=C/C(=O)O,0,0
COc1ccc2c(=O)cc(C(Cl)(Cl)Cl)oc2c1,0,0.654
CC(=O)c1cccc(NC(=O)c2cnn3c(-c4ccccc4)cc(-c4ccccc4)nc23)c1,0,0
Nc1ccc(C(=O)NCCNCCNC(=O)c2ccc(N)cc2)cc1,0,0.8
CCOc1ccc(NC(=O)C(=O)Nc2cccc(C(F)(F)F)c2)cc1,0,0
Cc1cc(/C=C2\C(=O)NC(=S)N(c3ccccc3F)C2=O)c(C)n1-c1cccnc1,0,0
CC(=O)c1ccc(NC(=O)c2cc3nc(-c4ccc(Br)cc4)cc(C(F)(F)F)n3n2)cc1,0,0.78
COc1cccc(CCNC2CC(=O)N(c3ccc(C)cc3)C2=O)c1 (stereo not drawn),0,0
COC(=O)c1cc2nc(-c3ccc(Br)cc3)cc(C(F)(F)F)n2n1,0,0
O=C(NCc1ccc(Cl)cc1)c1cnn2c(C(F)(F)F)cc(-c3ccco3)nc12,0,0.589
Cc1ccccc1NCn1c(=S)oc2ccccc21,0,0.65
COc1ccc(OC)c(/C=N\NC(=O)/C(=C\c2ccc3c(c2)OCO3)NC(=O)c2ccccc2)c1,0,0
NC1=NC(=O)/C(=C\c2ccc(-c3ccc([N+](=O)[O-])cc3)o2)S1,0,1.2
CC(C)COc1ccc2c(c1)c1c3c(nccn32)CCC1,0,0.762
C=C(C)C(=O)Oc1ccc(N2C(=O)CCC2=O)cc1,0,0
O=C(/C=C/c1ccco1)NCc1ccc2c(c1)OCO2,0,0
COc1ccccc1NS(=O)(=O)c1cc([N+](=O)[O-])ccc1Cl,0,0
O=C(Nc1cccc(Cl)c1)Nc1nnc(C(c2ccccc2)c2ccccc2)s1,0,0
CC(C)CN1C(=O)c2ccc(C(=O)Nc3c[nH]c(=O)[nH]c3=O)cc2C1=O,0,0.66
CN(C)CCn1c2ccccc2c2nc3ccc([N+](=O)[O-])cc3cc21,0,0.74
